# Source: PubChem BioAssay
# Activity calls are given as the source filed them. No rule for the calls is given here.
# Biological target: Pantothenate synthetase (Mycobacterium tuberculosis (strain ATCC 25618 / H37Rv)) (UniProt P9WIL5)
# Experiment: Coupled enzyme confirmation of inhibitors against recombinant Mtb PanC (AID 375);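 also: 0% = full reaction with vehicle and 100% = no enzyme background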
# Settings: coupled enzyme assay; at 10 µM, stronger effect = higher value
# Chain of Pantothenate synthetase (Mycobacterium tuberculosis (strain ATCC 25618 / H37Rv)) (P9WIL5 whole entry, looked up): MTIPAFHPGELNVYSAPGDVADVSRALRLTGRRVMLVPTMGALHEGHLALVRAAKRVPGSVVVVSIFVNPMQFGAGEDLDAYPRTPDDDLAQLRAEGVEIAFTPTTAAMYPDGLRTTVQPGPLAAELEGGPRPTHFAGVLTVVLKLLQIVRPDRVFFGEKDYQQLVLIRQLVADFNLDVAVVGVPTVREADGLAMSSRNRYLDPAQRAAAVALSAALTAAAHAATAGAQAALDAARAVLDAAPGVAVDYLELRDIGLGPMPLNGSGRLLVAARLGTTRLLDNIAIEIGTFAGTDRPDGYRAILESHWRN
row,SMILES,inhibition
1,CCCN1CCN(CCCNC(=O)Cn2ncc3c4ccccc4n(C)c3c2=O)CC1,3% (inactive)
2,CCCc1cc(Nc2cccc(OC)c2)n2ncnc2n1,0% (inactive)
3,O=C(CCN1C(=O)COc2ccccc21)N1CCN(c2ccccn2)CC1,0% (inactive)
4,C1CCC(C(CC2CCCCN2)C2CCCCC2)CC1 (stereo not drawn),3% (inactive)
5,COc1ccccc1OCC(=O)N1CCNC1=O,0% (inactive)
6,O=C(CCn1c(=S)[nH]c2cc3c(cc2c1=O)OCO3)N1CCN(C2CCCCC2)CC1,0% (inactive)
7,Cc1nc2ccc(NC(=O)N3CCSCC3)cc2s1,1% (inactive)
8,Cc1ccc(S(=O)(=O)NCCCNC(=O)N2CCOCC2)cc1,0% (inactive)
9,C=CCc1c(C)nc(SC)nc1Nc1ccc(C(=O)O)cc1,6% (inactive)
10,CCCOc1ccc(N2C(=O)CC(SCCN)C2=O)cc1 (stereo not drawn),0% (inactive)
11,CNC(=O)CC(C(=O)O)c1ccc(OC(C)C)cc1 (stereo not drawn),0% (inactive)
12,CC(C)CCNC(=O)NC(=O)CSc1nnc(COc2ccccc2Cl)o1,7% (inactive)
13,CCc1c(C)c2c(C)nn(-c3ccccc3)c2[nH]c1=O,0% (inactive)
14,COc1ccccc1S(=O)(=O)Cc1ccc(C(=O)NCCN2CCCCCC2)o1,0% (inactive)
15,CN(CC(=O)Nc1ccncc1)S(=O)(=O)c1ccccc1,10% (inactive)
16,Cn1c(NCc2cccc(Br)c2)nc2ccccc21,1% (inactive)
17,CSc1nc2ccc(Nc3nc(N4CCOCC4)nc(N4CCOCC4)n3)cc2s1,2% (inactive)
18,Cc1nc(Sc2cccn2C)c(C(F)(F)F)c(=O)[nH]1,0% (inactive)
